According to the supplement of paper PMC9262897, “Low-cost anti-mycobacterial drug discovery using engineered E. coli” (Nature Communications, 2022):
Structures can show the parent of a compound that is named as a salt. ± gives the standard deviation of the averaged measurements.

Tested on: E. coli TESEC Mtb DapB
Experiment: growth (OD600 after 10 h); higher = more growth (less inhibition)
Details: arabinose induction (level): Low; compound 0.1 mM; raw OD600 reference: median of DMSO wells 0.227, cell-free background 0.041
Protocol: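 TESEC E. coli strains in which the native enzyme is deleted and replaced by arabinose-inducible Mtb Asd, DapB, CysH or TrpD, each grown in its selective medium. Strains were screened against the Prestwick library at 0.1 mM and 1% DMSO in 384-well format at low and high arabinose induction. Growth is read as OD600 after 10 h in triplicate.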

SMILES | growth
CSc1ccc2c(c1)C(N1CCN(C)CC1)Cc1ccccc1S2 (stereo not drawn) [Methiothepin maleate] | 0.0485 ± 0.00094
N[C@@H]1CONC1=O [D-cycloserine] | 0.245 ± 0.044
Clc1ccc(COC(Cn2ccnc2)c2ccc(Cl)cc2Cl)c(Cl)c1 (stereo not drawn) [Miconazole] | 0.134 ± 0.1
CC(C)OC(=O)CCC/C=C\C[C@@H]1[C@@H](CC[C@@H](O)CCc2ccccc2)[C@H](O)C[C@@H]1O [Latanoprost] | 0.0554 ± 0.0022
CC(NCCc1ccc(O)cc1)C(O)c1ccc(O)cc1 (stereo not drawn) [Ritodrine hydrochloride] | 0.185 ± 0.01

Tested on: E. coli TESEC Alr+ wild-type control
Experiment: as above
Details: compound 0.1 mM; raw OD600 reference: median of DMSO wells 0.49, cell-free background 0.052
Protocol: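 TESEC Mtb Alr E. coli (ΔaraC ΔtolC ΔentC Δalr ΔdadX, arabinose-inducible Mtb Alr) or the Alr+ wild-type control strain, grown in defined M9-fructose medium without D-alanine in 96-well plates with Prestwick library compounds at 0.1 mM and 1% DMSO. Low Alr induction is 0.1 µM arabinose and high induction is 10 mM arabinose.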

SMILES | growth
CN(C)CCc1c[nH]c2ccc(Cn3cncn3)cc12 [Rizatriptan benzoate] | 0.633 ± 0.061
COc1ccc(CCN(C)CCCC(C#N)(c2ccc(OC)c(OC)c2)C(C)C)cc1OC (stereo not drawn) [Verapamil hydrochloride] | 0.461 ± 0.022
CC1=C(/C=C/C(C)=C/C=C/C(C)=C\C(=O)O)C(C)(C)CCC1 [Isotretinoin] | 0.425 ± 0.028
CCCOc1cc(N)ccc1C(=O)OCCN(CC)CC [Propoxycaine hydrochloride] | 0.487 ± 0.08
CO/N=C(\C(=O)N[C@@H]1C(=O)N2C(C(=O)O)=C(COC(C)=O)CS[C@H]12)c1csc(N)n1 [Cefotaxime sodium salt] | 0.0462 ± 0.0019
Clc1ccc(Cn2c(CN3CCCC3)nc3ccccc32)cc1 [Clemizole hydrochloride] | 0.452 ± 0.049
COc1ccccc1N1CCN(CCCCNC(=O)c2ccc3ccccc3c2)CC1 | 0.374 ± 0.0092
CC[C@H](c1ccc(O)cc1)[C@@H](CC)c1ccc(O)cc1 [Hexestrol] | 0.054 ± 0.0093
